In the library only some 1.8% were active in any assay of this set; here they are far more common.
CtBP-E1A blk: CtBP/E1A binding inhibition; 0.49% of 340,000 active; activity change, % (concentration not given with the values); AlphaScreen GST-E1A/His-CtBP binding, 1536-well; active compounds read low; AID 651724
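AlphaScreen with 125 nM GST-E1A and 125 nM His-CtBP (5X stocks) in Tris pH 8.0, 300 mM NaCl, BSA, Tween 20, TCEP. Compounds preincubated 2 h at 37 deg C, then glutathione donor/nickel acceptor beads added for 1 h at 37 deg C in dark.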
PI4K2A inh: PI4K2A (human) kinase inhibition; Q9BTU6; purified PI4K2A, ADP-Glo luminescence, 1 h; active compounds read low; activity change, negative = inhibition, % at 76.9 µM; 0.13% of 420,000 active; in the data active = activity change below about -50%; inconclusive = mostly about -30% to -49%;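 also: -100% = wells without enzyme as full effect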
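ADP-Glo luminescence measured ADP generated by PI4K2A enzyme (4 ug/mL before mixing) with 1.2 mM PI substrate (pre-mix) and 300 microM ATP (pre-mix). Tris pH7.5 buffer with MgCl2, Triton X-100; 1 h reaction at ambient temperature.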
PI5P4K alpha inh: blocks human PI5P4K alpha kinase activity; P48426; PI5P4Kalpha enzyme, ADP-Glo luminescence, 60 min; active compounds read low; max response, %; 1.2% of 330,000 active; AID 652105; active = max response of -50% or lower; inconclusive = between -30% and -50%; inactive = -30% or higher; also: value at the top dose of about 77 µM
Target sequence (P48426 whole entry, looked up): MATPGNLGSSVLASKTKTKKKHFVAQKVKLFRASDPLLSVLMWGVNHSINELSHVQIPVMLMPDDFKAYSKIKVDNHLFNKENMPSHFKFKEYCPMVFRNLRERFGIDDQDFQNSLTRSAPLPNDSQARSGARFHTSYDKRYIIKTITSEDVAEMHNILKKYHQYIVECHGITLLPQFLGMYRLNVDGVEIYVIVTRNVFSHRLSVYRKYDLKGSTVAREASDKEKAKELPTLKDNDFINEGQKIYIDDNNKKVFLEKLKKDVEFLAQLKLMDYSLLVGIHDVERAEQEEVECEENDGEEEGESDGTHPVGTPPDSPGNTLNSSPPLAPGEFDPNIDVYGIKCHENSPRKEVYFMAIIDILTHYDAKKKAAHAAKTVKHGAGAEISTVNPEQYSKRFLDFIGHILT
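Human PI5P4Kalpha with substrate in 0.038 M HEPES pH 7.4, 0.28 mM EGTA, 0.1% CHAPS, 5% DMSO; reaction started with 5 microM ATP (final), 60 min at room temperature. ADP formed read by ADP-Glo luminescence.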
Six1-Eya2 blk: blocks human Six1 binding to Eya2; Q15475+O00167; AlphaScreen GST-Six1/His-Eya2 binding, biochemical; active compounds read low; activity change, % (concentration not given with the values); 0.56% of 360,000 active; AID 651725
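AlphaScreen with GST-Six1 and His-Eya2 (5X mix: 250 nM and 500 nM), glutathione donor and nickel acceptor beads; buffer 50 mM Tris pH 8.0, 300 mM NaCl, 1 mM TCEP; 1 h at 37 C in the dark.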
pAkt inh: Akt phosphorylation inhibition | activity change, % for hits at 50 µM | Neuro2A IGF-stimulated pAkt S473 HTRF, 20 min; active compounds read low | 0.32% of 360,000 active; in the data active = activity change below about -80%; inconclusive = mostly about -51% to -80%
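Neuro2A cells (4,500/well, DMEM with 0.5% FBS) were treated with compound at a single 50 µM final concentration, stimulated with 6 nM IGF for 20 min at 37 °C, and lysed. Phospho-Akt Ser473 was read by HTRF as 665/615 ratio ×10^4.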
* = called active by the depositor; i = inactive; ? = inconclusive; · = not tested or not shown. Rule as the data show it, unless noted: active = activity change below about -65%; inconclusive = mostly about -30% to -63%; inactive = weaker than that. Unless noted, % is scaled to controls: 0 for no effect and ±100 for the full control effect.

SMILES | CtBP-E1A blk | PI4K2A inh | PI5P4K alpha inh | Six1-Eya2 blk | pAkt inh
COc1cc([N+](=O)[O-])cc(/C=N/NC(=O)c2ccc(NC(=O)c3ccc(C)cc3)cc2)c1O | ? | -1 | -62* | -8 | i
O=[N+]([O-])c1ccc(-[n+]2nc(-c3ccccc3)nn2-c2ccccc2)cc1 | -92* | -22 | 1 | -82* | i
COCCN1Cc2cccc(C(=O)Nc3ccc(S(=O)(=O)N4CCCCCC4)cc3)c2C1=O | -1 | 5 | 2 | 0 | i
CC(C)CN=Cc1c(O)c([N+](=O)[O-])cc2oc3c(c12)CCCC3 | 1 | -7 | ? | 13 | i
CCN(CC)S(=O)(=O)c1ccc(/C=C/C(=O)OCC(=O)NCc2ccco2)cc1 | -1 | -19 | -57* | -6 | i
CC(=O)c1cnc2c(C(=O)O)cnn2c1C | 9 | -1 | · | -2 | i
COc1cc(/C=C2\SC(=Nc3cccnc3)NC2=O)cc(OC)c1OC | 13 | -3 | -89* | -2 | i
CCc1cc(-c2nnn(CCC3COCCO3)c2CC)ccc1-c1cn(Cc2ccccc2)nn1 (configuration not stated) | -3 | 3 | 2 | -3 | i
CC1CCCC(NC(=O)c2ccc3c(c2)OCO3)C1C (configuration not stated) | 2 | -1 | 0 | 1 | i
COc1cc2c(cc1OC)C(=O)C(c1ccc3c(c1)OCO3)CC2 (configuration not stated) | 2 | 8 | 0 | 1 | i
O=C1NCCN(Cc2ccoc2)C1CC(=O)N(Cc1ccccc1)CC1CCC1 (configuration not stated) | 3 | 9 | -9 | -3 | i
CCCC(O)(c1ccccc1)C(CN1CCOCC1)c1ccccc1 (configuration not stated) | 1 | 2 | -1 | 10 | i
Cc1cccc(C(=O)NC(C(=O)Nc2nc(-c3ccccn3)cs2)C(C)C)c1 (configuration not stated) | · | -5 | -9 | ? | i
O=S(=O)(Nc1ccc(Cl)cc1)c1cccc2cccnc12 | ? | 2 | 3 | ? | i
C#CCOCCOCCOCCNc1nc(N2CCN(C(=O)CCCCCCCCCCNC(=O)[C@H](CCC(=O)O)n3cc(CCCCCN)nn3)CC2)nc(N2CCN(C(=O)CCCCCCCCCCNC(=O)[C@@H]([C@H](C)O)n3cc(C)nn3)CC2)n1 | · | -4 | -22 | -5 | i
CCCc1cnc(N2CCN(S(=O)(=O)c3cccs3)CC2)nc1 | -5 | 3 | -1 | 0 | i
c1ccc(-c2nc3ccccc3[nH]2)cc1 | -22 | -8 | 2 | 7 | ·
COc1cc(/C=C/c2[nH]c(=O)[nH]c(=O)c2[N+](=O)[O-])cc([N+](=O)[O-])c1O | · | -20 | -84* | -18 | i
N#CC1=C(N)NC(SCc2ccccc2)=C(C#N)C12CCCC2 | -9 | -5 | -63* | -9 | i
N#Cc1c(NC(=O)c2ccc(Br)o2)n(-c2ccccc2)c2nc3ccccc3nc12 | ? | -52* | -10 | -3 | i
S=C1Cc2ccccc2N1 | -4 | ? | -64* | -21 | i
COc1ccc(OCC(=O)Nc2ccc(NC(=O)c3cccs3)c(OC)c2)cc1 | 3 | 1 | 3 | 6 | i
COc1cccc(OCCSc2nnc3sc4ccccc4n23)c1 | ? | 5 | 5 | -19 | -112%*
CCc1cccc(NS(=O)(=O)c2c(C)[nH]c(=O)[nH]c2=O)c1 | 3 | -4 | 5 | 9 | i
O=C(CSc1nc2cc(Cl)ccc2s1)c1ccco1 | 12 | -2 | · | 6 | i
SMILES | CtBP-E1A blk | PI4K2A inh | PI5P4K alpha inh | Six1-Eya2 blk | pAkt inh
CCOC(=O)N1CCN(Cc2ccccn2)CC1 | 11 | -1 | -1 | 9 | -105%*
CC1Cc2ccccc2N1C(=O)CSc1nnc(CSc2ncccn2)n1C (configuration not stated) | -2 | 3 | · | -1 | -81%*
Oc1ccc(/C=N/Nc2ccc(Cl)nn2)c(O)c1O | · | -7 | -71* | -95* | i
Cn1ccc(C(=O)Nc2sc3c(c2C(N)=O)CCCCC3)n1 | -1 | -6 | -6 | -23 | i
COc1ccc(N2C(=O)C(Cl)=C(N(CCO)Cc3ccccc3)C2=O)cc1 | -1 | 14 | 0 | -7 | -112%*
O=S(=O)(NCCC1=CCCCC1)c1cccc2nsnc12 | -3 | 0 | · | -1 | i
Cc1cc(C)c2c(=O)n(CC(=O)NC3CCCC3)sc2n1 | 1 | 9 | -64* | 6 | i
Cc1cc2cc(CN(Cc3nnnn3C3CCCCC3)CC3CCCO3)c(=O)[nH]c2cc1C (configuration not stated) | 2 | 3 | · | 5 | i
Cc1ccccc1NC(=S)NC(=O)/C=C/c1ccco1 | -19 | -25 | -58* | 0 | i
CN(C)CCCNc1oc(/C=C/c2ccccc2)nc1C#N | 8 | -5 | -4 | 2 | i
COC(=O)c1cnn(-c2nc3c(C)cccc3s2)c1C | 0 | 1 | 0 | 1 | ·
CCN(CC)c1cc(Cl)c2nonc2c1N | -19 | -9 | 0 | -21 | i
CCCn1c(-c2ccc(OC)cc2)nc2c(=O)n(C)c(=O)[nH]c21 | -1 | 0 | -51* | 2 | i
COc1ccccc1C(=O)NCc1ccncc1 | 4 | 4 | · | 4 | i
CC1CCN(C(=O)COC(=O)[C@H](C)NS(=O)(=O)/C=C/c2ccccc2)CC1 | 6 | -7 | -7 | 11 | i
CC(C)=CCC/C(C)=C/CNC(=O)C[C@H]1C[C@H](C(=O)N2CCOCC2)[C@@]2(C)c3[nH]c4cc(CCC(=O)N(C)C)ccc4c3CCN2C1=O | -1 | -3 | 0 | -2 | i
COc1ccc(C(=O)NC(=S)NNC(=O)c2ccccc2O)cc1 | -12 | 4 | 6 | -92* | i
CCOC(=O)CNC(=O)CSc1nc(-c2ccc(OC)cc2)ns1 | -15 | 2 | -22 | -11 | i
O=C(O)c1ccccc1NS(=O)(=O)c1ccc(N/N=C/c2cccc(O)c2O)c([N+](=O)[O-])c1 | 14 | -7 | ? | ? | i
CC1(C)CC(=O)C2=C(C1)OC(N)=C(C#N)C2c1cc2c(cc1[N+](=O)[O-])OCO2 (configuration not stated) | -1 | -1 | -80* | 6 | i
CCN1C(=O)/C(=C2\SC(=S)N(NC(=O)c3ccccc3O)C2=O)c2ccccc21 | -97* | -7 | -26 | -90* | i
COc1ccccc1NS(=O)(=O)c1cccc(-n2c(O)c(C=Nc3ccccc3C(=O)O)c3ccccc3c2=O)c1 | -11 | 0 | -69* | ? | i
CCCCCCN1C=CC(=C2C(=O)c3ccccc3C2=O)C=C1 | 6 | -9 | -4 | 10 | i
